Common to all, as to design: species or system human, MV4-11 + K-562 + COLO205 + SK-N-BE2 + OVCAR-8
Assay [1] has as its system ACVR1B. To be noted: read-out: apparent Kd; compound concentrations:100 nM and 1000 nM (sheet 'Samples'); n = 1.
Assay [2] deals with GAK. The following applies: read-out: apparent Kd; compound concentrations:100 nM and 1000 nM (sheet 'Samples'); n = 1.
For assay [3], the system named is NQO2. To be noted: read-out: apparent Kd; compound concentrations:100 nM and 1000 nM (sheet 'Samples'); n = 1.
Assay [4] deals with PRKD2. To be noted: read-out: apparent Kd; compound concentrations:100 nM and 1000 nM (sheet 'Samples'); n = 1.
For assay [5], the system named is PRKD3. The following applies: read-out: apparent Kd; compound concentrations:100 nM and 1000 nM (sheet 'Samples'); n = 1.
The subject of assay [6] is RIPK2. The following applies: read-out: apparent Kd; compound concentrations:100 nM and 1000 nM (sheet 'Samples'); n = 1.
For assay [7], the system named is TGFBR1. The following applies: read-out: apparent Kd; compound concentrations:100 nM and 1000 nM (sheet 'Samples'); n = 1.
The test system of assay [8] is TGFBR2. The following applies: read-out: apparent Kd, n = 1.
The subject of assay [9] is TNIK. To be noted: read-out: apparent Kd; compound concentrations:100 nM and 1000 nM (sheet 'Samples'); n = 1.
The subject of assay [10] is ZAK. The following applies: read-out: apparent Kd; compound concentrations:100 nM and 1000 nM (sheet 'Samples'); n = 1.
For assay [11], the system named is ACVR1. To be noted: read-out: apparent Kd, compound concentrations: 100 nM and 1000 nM (sheet 'Samples'), n = 1.
Assay [12] has as its system ACVR2B. To be noted: read-out: apparent Kd, compound concentrations: 100 nM and 1000 nM (sheet 'Samples'), n = 1.
The test system of assay [13] is AKT1. The following applies: read-out: apparent Kd; compound concentrations: 100 nM and 1000 nM (sheet 'Samples'), CATDS: 8.7869055703498899E-2; n = 1.
The subject of assay [14] is AKT2. To be noted: read-out: apparent Kd; compound concentrations: 100 nM and 1000 nM (sheet 'Samples'), CATDS: 9.9123908030557498E-2; n = 1.
Assay [15] has as its system DDR2. The following applies: read-out: apparent Kd; compound concentrations: 100 nM and 1000 nM (sheet 'Samples'), CATDS: 9.6979339213766697E-2; n = 1.
Assay [16] has as its system ERBB3. The following applies: read-out: apparent Kd; compound concentrations: 100 nM and 1000 nM (sheet 'Samples'), CATDS: 0.104926252845552; n = 1.
Assay [17] deals with MAP2K1. To be noted: read-out: apparent Kd; compound concentrations: 100 nM and 1000 nM (sheet 'Samples'), CATDS: 9.3485581268639997E-2; n = 1.
The subject of assay [18] is NCL. To be noted: read-out: apparent Kd; compound concentrations: 100 nM and 1000 nM (sheet 'Samples'), CATDS: 9.6162289206332394E-2; n = 1.
The test system of assay [19] is NNT. To be noted: read-out: apparent Kd; compound concentrations: 100 nM and 1000 nM (sheet 'Samples'), CATDS: 0.104881561069948; n = 1.
Assay [20] concerns RIOK2. To be noted: read-out: apparent Kd; compound concentrations: 100 nM and 1000 nM (sheet 'Samples'), CATDS: 9.3979230016613804E-2; n = 1.
For assay [21], the system named is ATM. To be noted: read-out: apparent Kd; compound concentrations: 100 nM and 1000 nM (sheet 'Samples'), CATDS: 0.20840274799776901; n = 1.
Assay [22] concerns CDC42BPG. To be noted: read-out: apparent Kd; compound concentrations: 100 nM and 1000 nM (sheet 'Samples'), CATDS: 7.2395541627420706E-2; n = 1.
The test system of assay [23] is CLK1. To be noted: read-out: apparent Kd; compound concentrations: 100 nM and 1000 nM (sheet 'Samples'), CATDS: 0.111342996670081; n = 1.
The test system of assay [24] is CLK2. The following applies: read-out: apparent Kd; compound concentrations: 100 nM and 1000 nM (sheet 'Samples'), CATDS: 0.14537230764377601; n = 1.
Assay [25] has as its system CLK4. The following applies: read-out: apparent Kd; compound concentrations: 100 nM and 1000 nM (sheet 'Samples'), CATDS: 9.3990878908875697E-2; n = 1.
Assay [26] relates to DDX3X;DDX3Y. The following applies: read-out: apparent Kd, n = 1.
Assay [27] deals with FLT3. The following applies: read-out: apparent Kd; compound concentrations: 100 nM and 1000 nM (sheet 'Samples'), CATDS: 0.113809183908987; n = 1.
For assay [28], the system named is RIPK3. To be noted: read-out: apparent Kd; compound concentrations: 100 nM and 1000 nM (sheet 'Samples'), CATDS: 7.33471794094432E-2; n = 1.
Assay [29] concerns PI4KB. To be noted: read-out: apparent Kd; compound concentrations: 100 nM and 1000 nM (sheet 'Samples'), CATDS: 0.57979233132980301; n = 1.
Assay [30] has as its system DDR1. The following applies: read-out: apparent Kd; compound concentrations:100 nM and 1000 nM (sheet 'Samples'); n = 1.
For assay [31], the system named is MAPK10. The following applies: read-out: apparent Kd; compound concentrations:100 nM and 1000 nM (sheet 'Samples'); n = 1.
Assay [32] relates to MAPK14. To be noted: read-out: apparent Kd; compound concentrations:100 nM and 1000 nM (sheet 'Samples'); n = 1.
The subject of assay [33] is MAPK9. To be noted: read-out: apparent Kd; compound concentrations:100 nM and 1000 nM (sheet 'Samples'); n = 1.
In assay [34] the test system is MAPKAPK2. To be noted: read-out: apparent Kd; compound concentrations:100 nM and 1000 nM (sheet 'Samples'); n = 1.
For assay [35], the system named is NLK. The following applies: read-out: apparent Kd; compound concentrations:100 nM and 1000 nM (sheet 'Samples'); n = 1.
Setting [36] is: compound concentrations:100 nM and 1000 nM (sheet 'Samples').

Read-outs that look alike come from different tables or passages of the source.

For `c1ccc(-c2n[nH]cc2-c2ccnc(-c3ccc(OCCN4CCOCC4)cc3)c2)nc1` [GW695874X], the potency estimated from few doses in [1] was 51.4 nM; in assay [2], 432 nM; in assay [3], 256 nM; in assay [4], 648 nM; in assay [5], 1460 nM; in [6], 774 nM. Further, the potency estimated from few doses was 27.7 nM in assay [7], 758 nM in assay [8] (setting [36]), 1170 nM in [9] and 2090 nM in assay [10].
Turning to `COc1ccc(C)c(Nc2ccnc(Nc3ccc(-c4cnc[nH]4)cc3)n2)c1.Cl` [GW784041A], the potency estimated from few doses is 1190 nM in [11] (CATDS: 0.125244350144667); 1600 nM in assay [12] (CATDS: 0.106004759644949); 2370 nM in assay [13]; 1820 nM in [14]; 1910 nM in [15]; 1630 nM in assay [16]. Moreover, the potency estimated from few doses in assay [17] was 2060 nM; in [18], 1940 nM; in assay [19], 1630 nM; in [20], 2040 nM.
Consider `CCS(=O)(=O)c1ccc(OC)c(Nc2ncc(-c3cccc(C(C)=O)c3)o2)c1` [GW621431X], for which the potency estimated from few doses was 882 nM in assay [11] (CATDS: 9.7395071504851799E-2); 232 nM in [21]; 2020 nM in assay [22]; 661 nM in assay [23]; 405 nM in assay [24]; 958 nM in [25]. Also, the potency estimated from few doses in [26] (compound concentrations: 100 nM and 1000 nM (sheet 'Samples'), CATDS: 7.1763596621612302E-2) is 2090 nM; in assay [27] it was 633 nM; in assay [28], 1930 nM; in [8] (compound concentrations: 100 nM and 1000 nM (sheet 'Samples'), CATDS: 0.12096887154144) it was 562 nM.
As to `CNc1ncnc2[nH]ncc12` [SKF-18355], the potency estimated from few doses in assay [12] (CATDS: 0.43951319986121201) is 1910 nM; in [29] it was 1080 nM.
On to `CNc1ncc2cc(Oc3ccc(F)cc3F)c(=O)n(C)c2n1` [RO5083957-000], for which the potency estimated from few doses in assay [1] is 853 nM; in assay [30], 958 nM; in [26] (setting [36]) it was 1740 nM; in assay [31] it was 1750 nM; in assay [32], 618 nM; in [33] it was 1640 nM. The values for the potency estimated from few doses in assay [34] and in [35] were 843 nM and 1800 nM, respectively.
